In PubChem BioAssay (Tox21) one finds Potency and activation data, which are given here for 40 compounds.

Inconclusive results are not listed. Where a call stands in place of a potency, no number is given. Active and inactive are the calls of the source. Calls follow the shape of the full dose curve.

Sequence of Thyrotropin receptor (Homo sapiens) (P16473 whole entry, looked up): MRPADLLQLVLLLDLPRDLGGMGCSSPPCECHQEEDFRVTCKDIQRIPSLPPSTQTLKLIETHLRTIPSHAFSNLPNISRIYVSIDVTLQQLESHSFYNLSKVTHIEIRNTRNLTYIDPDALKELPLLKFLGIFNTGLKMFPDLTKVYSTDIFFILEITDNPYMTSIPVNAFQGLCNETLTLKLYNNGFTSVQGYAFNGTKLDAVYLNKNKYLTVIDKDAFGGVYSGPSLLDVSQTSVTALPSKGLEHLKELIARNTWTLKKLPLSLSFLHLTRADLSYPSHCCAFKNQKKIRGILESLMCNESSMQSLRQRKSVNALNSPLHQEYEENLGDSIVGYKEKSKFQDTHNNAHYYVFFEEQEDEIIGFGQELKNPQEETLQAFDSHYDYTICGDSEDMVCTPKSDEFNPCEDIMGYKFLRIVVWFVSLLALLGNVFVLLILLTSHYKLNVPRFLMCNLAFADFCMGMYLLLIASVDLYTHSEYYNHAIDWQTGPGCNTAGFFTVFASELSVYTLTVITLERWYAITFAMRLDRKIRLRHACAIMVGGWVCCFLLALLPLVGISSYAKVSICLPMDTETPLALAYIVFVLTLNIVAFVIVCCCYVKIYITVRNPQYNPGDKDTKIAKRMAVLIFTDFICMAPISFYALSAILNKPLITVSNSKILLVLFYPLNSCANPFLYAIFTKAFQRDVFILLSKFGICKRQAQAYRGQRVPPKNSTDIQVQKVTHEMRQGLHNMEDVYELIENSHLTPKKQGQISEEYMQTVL

For the experiment, the target named is Thyrotropin receptor (Homo sapiens) (UniProt P16473). The experiment in a line: qHTS assay to identify small molecule agonists of the thyroid stimulating hormone receptor (TSHR) signaling pathway (AID 1224843). Also: nearly all actives have a fitted effect of over 45% in size. Conditions: TSHR-HEK293 cells, cAMP HTRF, agonist mode, 30 min; series mostly up to 92.4 µM. The source says:
National Center for Advancing Translational Sciences [NCATS]
NIH Chemical Genomics Center [NCGC]
U.S. Environmental Protection Agency [EPA]
National Institutes of Environmental Health Sciences [NIEHS]
National Toxicology Program [NTP]
U.S. Food and Drug Administration [FDA]
TSHR is the receptor for thyrotropin (thyroid stimulating hormone or TSH), a member of the glycoprotein hormone family. TSH is released by the anterior pituitary gland and is the main regulator of thyroid gland growth and development. Upon binding circulating thyrotropin, a G-protein signal cascade activates adenylyl cyclase and […] cAMP concentration is increased. cAMP is a key second messenger involved extensively in cellular signal transduction pathways associated with the majority of G-protein coupled receptors (GPCRs). The activation of these GPCRs by neurotransmitters, lipids, nucleotides, peptides and hormones results in the activation or the inhibition of plasma membrane-bound adenylate cyclase through heterotrimeric G-proteins. A cell-based TSHR assay was used to screen the Tox21 10K library for compounds that can modulate TSHR in agonist mode.
Tox21 Assay Protocol Summary:
TSHR-Hek293 cells were dispensed at 800 cells/4uL/well in 1536-well white plates using a Multidrop dispenser. […] The plates were incubated at room temperature for 30 min. 2.5 ul/well of cAMP-d2 and 2.5ul/well of anti-cAMP-cryptate was added respectively into the assay plates using a Flying Reagent Dispenser. After 1 hr incubation at room temperature, the fluorescence intensity in the plates was measured using an Envision plate reader. Each test compound was measured at 15 concentrations and in triplicates.
A general note: Quantitative high-throughput screening tests each substance at several concentrations.
Turning to `Cc1cc(O)c(Cl)cc1C`, the Potency result was “inactive”. Turning to `CC(C)C[P+](C)(CC(C)C)CC(C)C`, the Potency entry was “inactive”. `CCCCCCCCCCCCCCCCN(C)C`: the activation is -17.9% [at 8.39 µM] (inactive).

With `CCCC[O][Al]([O]CCCC)[O]CCCC`, the Potency result is “inactive”. On the same count and under the same terms, in the case of `N#Cc1cc(NC(=O)C(=O)O)c(Cl)c(NC(=O)C(=O)O)c1` it was “inactive”. Same read-out and setting: to `CCCCN1C(=O)c2ccccc2C1=O` belongs “inactive”; to `COc1cc(NS(=O)(=O)c2ccc(N)cc2)ncn1`, “inactive”; to `CCCCCCCCCCCCCC(=O)OCC`, “inactive”. As for `C[C@]12C=CC(=O)C=C1[C@@H](F)C[C@@H]1[C@@H]2[C@@H](O)C[C@@]2(C)[C@H]1CC[C@]2(O)C(=O)CO`, the Potency entry was “inactive”. Still for that read-out and setting: to `CCCCc1ccc(Cl)cc1` belongs “inactive”; to `NC(=O)CC[C@@H](N)C(=O)O`, “inactive”. Still for that read-out and setting: to `O=Cc1ccc(C(=O)O)cc1` belongs “inactive”; to `CCCCCCCOC(C)=O`, “inactive”.

Consider `CC(C)(O)CCCC1=CCC(C=O)CC1` (stereo not given), for which the Potency entry was “inactive”. Still for that read-out and setting: to `C/C=C(\C)C=O` belongs “inactive”; to `CC(O)C(CO)C(C)O` (stereo not given), “inactive”; to `N#CC1(N)CCCCC1`, “inactive”. On to `Cc1cc(C)c(N)c(Cl)c1`, for which the Potency entry is “inactive”. On the same count and under the same terms, to `O=C1CC2(CCCC2)CC(=O)N1CCNCC1COc2ccccc2O1` (stereo not given) belongs “inactive”; to `CCCC(C)C(O)CC` (stereo not given), “inactive”. On the same count and under the same terms, in the case of `C=CCON/C(CCC)=C1\C(=O)CC(C)(C)C(C(=O)OC)=C1O` it was “inactive”; in that of `CCC(C)SSC(C)CC` (stereo not given), “inactive”. Still for that read-out and setting: to `CC(O)CCCCn1c(=O)c2c(ncn2C)n(C)c1=O` (stereo not given) belongs “inactive”; to `CC(=O)c1ccc2ccc3ccccc3c2c1`, “inactive”.

With `Cc1ccc(O)c(C(=O)c2ccccc2)c1`, the Potency entry is “inactive”. Still for that read-out and setting: in the case of `CC(C)(C)C(=O)CC(=O)C(C)(C)C` it was “inactive”; in that of `CCCCCCCCS(=O)(=O)O`, “inactive”. Take `O=C(O)CCCCCCCCCC(=O)O`: the Potency result is “inactive”. Still for that read-out and setting: in the case of `C=CCN(CC=C)CC=C` it was “inactive”; in that of `CCCCN(CCCC)CCCCCCN(CCCC)CCCC`, “inactive”; in that of `CCCCCCCCCCCC(C)=O`, “inactive”. On the same count and under the same terms, in the case of `C[n+]1ccccc1/C=N/O` it was “inactive”; in that of `CC(=O)Oc1ccc(C(C)=O)cc1`, “inactive”. The same measure, in the same setting: in the case of `CCCc1ccc(O)c(OC)c1` it was “inactive”. As for `CC(C)CC(O)Cc1ccccc1` (stereo not given), the Potency entry was “inactive”. `Clc1ccc2c(c1)Nc1ccccc1S2`: the Potency result is “inactive”.

On to `COC(=O)c1ccc(C(=O)O)cc1`, for which the Potency result is “inactive”. On the same count and under the same terms, in the case of `CCOCCOCCOC(C)=O` it was “inactive”; in that of `CC1(C)CC(N)CC(C)(C)N1`, “inactive”; in that of `C=CCn1cc[n+](C)c1`, “inactive”.
